The target of one assay is THRA (gene 7067) (UniProt P10827). Kind of assay: TOX21_TRA_COA_Agonist_Followup_ratio: Tox21 Thyroid Hormone Receptor alpha Agonism through Coactivator Recruitment Follow-Up Assay, Ratio (AID 2283948). In short, it runs like this:
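Cell-free TR-FRET: GST-tagged TRα LBD (2.5 nM) with 0.10% BSA and compound, then fluorescein-SRC-2 peptide (200 nM) and Tb-anti-GST antibody (2 nM). Readout 520:495 nm ratio (ex 340 nm), normalized to DMSO (0%) and T3 (100%).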

Assay [1] addresses THRB (gene 7068) (UniProt P10828). Kind of assay: TOX21_TRB_BLA_Agonist_Followup_ratio: Tox21 Thyroid Hormone Receptor beta Agonism Beta-lactamase (BLA) Follow-Up Assay, Ratio (AID 2283954; active means hit-call score of the fitted dose curve at least 0.9, where 1 is the maximum). In short, it runs like this: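 Agonist mode: compounds (11-point, triplicate) incubated 18 h with HEK293T cells carrying GAL4-DBD/human TRβ-LBD and UAS-β-lactamase. Blue/green (460/530 nm) FRET ratio read after 2 h CCF4-AM loading; CellTiter-Glo viability run in the same plates.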

The target is the same in assay [2]. Kind of assay: TOX21_TRB_COA_Agonist_Followup_ratio: Tox21 Thyroid Hormone Receptor beta Agonism through Coactivator Recruitment Follow-Up Assay, Ratio (AID 2283963). In short, it runs like this:
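Signal is the 520/495 nm emission ratio (excitation 340 nm), scaled between DMSO-only wells as 0% and T3 wells as 100%. It reflects fluorescein-labeled SRC-2 peptide recruitment to GST-TRβ ligand-binding domain detected via terbium anti-GST antibody.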

Assay [3] concerns the target Retinoic acid receptor RXR-alpha (Homo sapiens) (UniProt P19793). The assay can be described thus: TOX21_TR_RXR_BLA_Agonist_Followup_ratio: Tox21 Thyroid Hormone Receptor beta Retinoid X Receptor alpha (RXRa) Agonism Beta-lactamase (BLA) Follow-Up Assay, Ratio (AID 2283968; active means hit-call score of the fitted dose curve at least 0.9, where 1 is the maximum). In short, it runs like this: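 Agonism is scored as an increase in the 460:530 nm beta-lactamase substrate ratio over DMSO in RXRa-UAS-bla HEK293T cells exposed for 16 h to 11 compound concentrations.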

Assay [4] in a line: CCTE_Harrill_HTTr_Apoptosis_PRF_DMEM_12hr: (Pilot) CCTE's 12-hour Apoptosis Assessment for the High-Throughput Transcriptomics (HTTr) Platform, in MCF-7 cells cultured in phenol red-free DMEM + 10% charcoal-stripped fetal bovine serum, Harrill Lab (AID 2283985). In short, it runs like this: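 Caspase-3/7 activity by CellEvent Green high content imaging after 12 h compound exposure (eight concentrations) in MCF-7 grown in phenol red-free DMEM plus 10% charcoal-stripped serum; DMSO as baseline.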

Inconclusive results are not listed. Calls of active or inactive are those of the source. How the source made its calls, unless noted: active means hit-call score of the fitted dose curve at least 0.9, where 1 is the maximum; inactive means score below 0.9.

This passage reports outcome results from PubChem BioAssay (EPA / NIEHS).

Sequence of THRB (gene 7068) (P10828 whole entry, looked up, the tested form may be a part): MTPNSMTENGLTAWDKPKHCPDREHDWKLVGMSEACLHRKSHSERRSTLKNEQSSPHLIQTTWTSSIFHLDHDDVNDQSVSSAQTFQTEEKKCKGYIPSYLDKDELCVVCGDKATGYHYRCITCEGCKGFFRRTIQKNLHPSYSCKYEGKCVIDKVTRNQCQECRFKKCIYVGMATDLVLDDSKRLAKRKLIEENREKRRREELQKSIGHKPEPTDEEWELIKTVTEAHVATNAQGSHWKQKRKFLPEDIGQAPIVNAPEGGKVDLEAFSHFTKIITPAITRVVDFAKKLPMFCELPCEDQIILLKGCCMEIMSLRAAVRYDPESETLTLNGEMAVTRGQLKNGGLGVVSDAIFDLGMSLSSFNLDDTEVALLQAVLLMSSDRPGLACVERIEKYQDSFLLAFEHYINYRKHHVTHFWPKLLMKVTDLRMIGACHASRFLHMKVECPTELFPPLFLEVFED
Sequence of Retinoic acid receptor RXR-alpha (Homo sapiens) (P19793 whole entry, looked up): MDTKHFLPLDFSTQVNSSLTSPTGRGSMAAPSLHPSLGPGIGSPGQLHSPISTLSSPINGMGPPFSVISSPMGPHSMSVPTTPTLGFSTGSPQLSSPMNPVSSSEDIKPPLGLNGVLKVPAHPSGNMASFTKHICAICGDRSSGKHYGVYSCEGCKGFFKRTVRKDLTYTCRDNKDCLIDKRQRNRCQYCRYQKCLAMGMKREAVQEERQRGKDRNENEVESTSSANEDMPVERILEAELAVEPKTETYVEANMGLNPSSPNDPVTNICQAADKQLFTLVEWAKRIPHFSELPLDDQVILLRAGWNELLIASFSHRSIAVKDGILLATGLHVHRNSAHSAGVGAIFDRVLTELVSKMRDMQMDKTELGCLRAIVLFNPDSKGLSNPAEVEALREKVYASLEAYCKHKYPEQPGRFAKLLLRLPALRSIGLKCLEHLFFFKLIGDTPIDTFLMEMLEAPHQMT
Sequence of THRA (gene 7067) (P10827 whole entry, looked up, the tested form may be a part): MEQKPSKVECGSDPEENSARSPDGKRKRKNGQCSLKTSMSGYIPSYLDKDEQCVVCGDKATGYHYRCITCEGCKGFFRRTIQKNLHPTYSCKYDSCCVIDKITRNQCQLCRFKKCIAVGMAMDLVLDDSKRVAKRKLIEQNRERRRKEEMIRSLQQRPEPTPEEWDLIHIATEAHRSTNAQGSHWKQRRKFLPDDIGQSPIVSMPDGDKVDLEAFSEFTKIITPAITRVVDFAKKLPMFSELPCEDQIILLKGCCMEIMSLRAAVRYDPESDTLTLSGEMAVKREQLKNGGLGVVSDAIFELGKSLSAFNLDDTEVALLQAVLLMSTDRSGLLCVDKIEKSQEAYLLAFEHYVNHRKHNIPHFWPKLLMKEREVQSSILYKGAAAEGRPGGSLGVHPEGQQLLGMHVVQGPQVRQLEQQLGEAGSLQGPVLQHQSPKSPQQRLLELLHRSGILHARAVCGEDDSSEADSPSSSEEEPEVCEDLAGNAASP

Turning to `CCn1cc[n+](C)c1`, the outcome (with THRA (gene 7067); with THRB (gene 7068) [1]; with THRB (gene 7068) [2]; in assay [3]) was inactive.

Take `CCC(C)(C)C(=O)O[C@H]1C[C@@H](C)C=C2C=C[C@H](C)[C@H](CC[C@@H]3C[C@@H](O)CC(=O)O3)[C@H]21`: in assay [4], the outcome was inactive.
